Laboratory results published in PubChem BioAssay (NCI).
Several values for one entry are separate records, joined by “and”; a condition that tells them apart may be missing. Identical values can stand only once. This is part of a sample that, as a whole, favours compounds with a hit. Of some 79,000 tested, about 15% had one in any assay. Cut-off read from the data, not from the text of the source: active = growth inhibition above about 70%; inactive = the rest.

Assays:
[1] = NCI Yeast Anticancer Drug Screen. Data for the rad50 strain (AID 155);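 note: 0% = growth of vehicle-only cultures of the same strain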; conditions: S. cerevisiae rad50 strain growth inhibition; at 50.0 µM; active compounds read high
Outline: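 Growth of the mutant yeast was measured after compound exposure and referenced to vehicle-treated cultures.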

[2] = NCI Yeast Anticancer Drug Screen. Data for the mec2-1 strain (AID 157); conditions: S. cerevisiae mec2-1 strain, at 50.0 µM, active compounds read high
Outline: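 Vehicle-treated cultures served as reference for growth inhibition of compound-exposed mec2-1 yeast.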

[3] = NCI Yeast Anticancer Drug Screen. Data for the sgs1 mgt1 strain (AID 161);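 note: 0% = growth of cultures given vehicle only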; conditions: S. cerevisiae sgs1 mgt1 strain, at 50.0 µM, active compounds read high
Outline: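 Mutant yeast exposed to compound; growth scored against vehicle-only wells.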

[4] = NCI Yeast Anticancer Drug Screen. Data for the cln2 rad14 strain (AID 165);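 note: 0% = growth equal to vehicle treated cultures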; conditions: S. cerevisiae cln2 rad14 strain, at 50.0 µM, active compounds read high
Outline: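 Each compound was tested on cln2 rad14 yeast. Inhibition of growth was calculated against vehicle-exposed controls.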

[5] = NCI Yeast Anticancer Drug Screen. Data for the bub3 strain (AID 167); conditions: S. cerevisiae bub3 mutant strain, at 50.0 µM, active compounds read high
Outline: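 Whole-cell yeast assay. The mutant strain was incubated with compounds, and growth inhibition was determined by comparison with vehicle-treated cells.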

[6] = NCI Yeast Anticancer Drug Screen. Data for the mlh1 rad18 strain (AID 175); conditions: S. cerevisiae mlh1 rad18 strain growth inhibition; at 50.0 µM; active compounds read high
Outline: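 Vehicle-treated cultures served as the reference for growth inhibition in a yeast strain carrying DNA damage repair alterations exposed to each compound.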

Measured: growth inhibition

O=C(O)CCCCCCCCCCCCC1C=CCC1 (stereo not given)
inactive: [1] -11.2% and -0.55% | [2] -31.5% and -17.9% | [3] 5.95% and -4.1% | [4] -4.4% and 9.45% | [5] -22.8% and -16.8% | [6] -11.2% and -6.05%

CC1(c2cccs2)NC(=O)NC1=O (stereo not given)
inactive: [1] 19.6% and 3.7% | [2] -6.2% and 9.05% | [3] 6.25% and 6.1% | [4] -41% and 2.3% | [5] 0.95% and 8.8% | [6] 7.1% and -3.55%

Cc1cc(C#N)c(=S)n(C2OC(CO)C(O)C(O)C2O)c1C (stereo not given)
inactive: [1] 7.4% and 11.9% | [2] 9.25% and 8.65% | [3] 14.2% and 15.2% | [4] 7.25% and -0.4% | [5] 7.8% and 7.75% | [6] 24.6% and 22.6%

CC12CCC(C1)C(C)(C)C2OC(=O)c1ccccc1C(=O)O (stereo not given)
inactive: [1] 11.5% and 22.9% | [2] 29.1% and -13.2% | [3] 20.4% and -25.9% | [4] 4.6% and -8.6% | [5] 13.8% and 1.3% | [6] 8.9% and 5.2%

CCC(C)C(N)C(=O)O (stereo not given)
inactive: [1] -39.2% and 2.9% | [2] -31.7% and -21.1% | [3] -17.4% and -2.15% | [4] -29.3% and 5.4% | [5] -14.1% and 4.05% | [6] -28.9% and 5.5%

COc1ccccc1/C=C/C(=O)O
inactive: [1] 30.8% and 25.7% | [2] -7.85% and 14.2% | [3] -5.2% and -7.85% | [4] -7.8% and -13.9% | [5] 3.95% and 10.9% | [6] -22.4% and 6.65%

CC(=O)Nc1cccc(N)c1
inactive: [1] 8.05% and 12.3% | [2] -12% and 6.65% | [3] 0.35% and -3.95% | [4] 5.4% and -40.4% | [5] 5.1% and 0.7% | [6] 9.6% and -1.3%

CC1OC(n2cnc3c(N)ncnc32)C(O)C1O (stereo not given)
inactive: [1] -3.75% and 14.4% | [2] 8.1% and -3.35% | [3] 2.5% and -12.4% | [4] -53.2% and 5.3% | [5] 0.85% and -1% | [6] -0.4% and -13.8%

COc1cc(-c2[o+]c3cc(O)cc(O)c3cc2O)cc(O)c1O
inactive: [1] 28.6% and 0.3% | [2] 17.6% and -25.1% | [3] 23.1% and 0.7% | [4] 12.5% and -24.9% | [5] 19.6% and 19.1% | [6] 30.2% and 24.2%

O=C(NNC(=S)NC1OC(CO)C(O)C(O)C1O)c1cccc(C(=O)NNC(=S)NC2OC(CO)C(O)C(O)C2O)n1 (stereo not given)
inactive: [1] 1.45% | [2] 19.9% and -22.6% | [3] 31.4% and 25.2% | [4] 21.4% and 7.8% | [5] 17.1% and 8.4% | [6] 27.4% and 14.9%

O=c1[nH][nH]c(=O)c2ccccc12
inactive: [1] 7.4% and 8.6% | [2] -24.6% and -7.45% | [3] -23.8% and -6.7% | [4] -1.3% and -12.8% | [5] -10.3% and -0.95% | [6] 2.75% and 25.1%

CC(=O)OCC1OC(Sc2nc(-c3ccc(Cl)cc3)c(C#N)c(=O)n2C2OC(COC(C)=O)C(OC(C)=O)C(OC(C)=O)C2OC(C)=O)C(OC(C)=O)C(OC(C)=O)C1OC(C)=O (stereo not given)
inactive: [1] 8.9% and 6.85% | [2] 7.4% and -3.8% | [3] 9.7% and -9.1% | [4] -18.6% and -12.2% | [5] 9.75% and -7.95% | [6] 2.8% and -46.5%

O=C(Oc1ccc(Br)cc1)c1ccccc1
inactive: [1] 0.75% and 5.6% | [2] -12.8% and -7.05% | [3] -4.35% and -0.05% | [4] -13.9% and -27.1% | [5] 30.9% and 13.7% | [6] -6.1% and 29.4%

O=c1oc2c(O)c(O)cc3c(=O)oc4c(O)c(O)cc1c4c23
inactive: [1] 25.8% and 6.65% | [2] 18.6% and -20.1% | [3] 34.7% and -10.7% | [4] 19% and -8.75% | [5] 29% and -35.9% | [6] -8.1% and -19.1%

Cc1ccc(N(O)C(C)(C)C)cc1
inactive: [1] -16.4% and -2.35% | [2] -17.9% and 7.6% | [3] -4.3% and 3.05% | [4] -3.85% and -1.2% | [5] -23.9% and 13.8% | [6] 9.15% and -11.9%

O=C(CCc1ccccc1)CCc1ccccc1
inactive: [1] -28.6% and 33.6% | [2] -4.3% and 4.85% | [3] 28.8% and 7.55% | [4] -30.9% and 27.6% | [5] 0.55% and 35.2% | [6] -20.4% and 26.6%

CC(=O)CCC1CC(=O)OC1(C)C (stereo not given)
inactive: [1] -37.6% and 0.75% | [2] -30% and -11.2% | [3] -14.3% and -15.4% | [4] 7.85% and -5.75% | [5] -26.2% and -5.35% | [6] -26.2% and 23.8%

Nc1ccc(CCc2ccc(N)cc2)cc1
inactive: [1] 2.95% and -24.4% | [2] -6.85% and -19.4% | [3] -34.4% and -18.4% | [4] -48.5% and -20.8% | [5] 7.35% and -18.9% | [6] 12.2% and -8.65%

CC(=O)Nc1ccc(S(=O)c2ccc(NC(C)=O)cc2)cc1
inactive: [1] -25.6% and 12% | [2] -21.3% and 9.5% | [3] -45.5% and 12.1% | [4] 7.1% and -22.4% | [5] -15.6% and 10.3% | [6] -34.8% and 24.6%

Nc1nc(N)c2ncn(C3OC(CO)C(OC4OC(CO)C(O)C(O)C4O)C(O)C3O)c2n1 (stereo not given)
inactive: [1] -0.55% and -12.2% | [2] 12.8% and 7.45% | [3] 2.45% and -27.6% | [4] -2.65% and -19.2% | [5] 1.8% and -17.8% | [6] 22.3% and -10.3%
